From PubChem BioAssay (NCATS)
Where “and” joins values, the source holds several entries; their conditions need not be identical. Equal entries are not always repeated. Records with an inconclusive call do not appear. A call without a number means that no potency is given here. The source holds several records for some structures; these can differ, active in one and inactive in another. Calls of active or inactive are those of the source. Unless noted, calls follow the shape of the dose curve; as a rule, active = well fitted curve in the direction sought with a large enough effect; inconclusive = small, poorly fitted or top-dose-only effect, or another doubt; inactive = no such curve, though single readings can be large; an effect the other way counts as inactive or inconclusive.

What was measured:
[1] = molecular target: Protein phosphatase 1D (Homo sapiens) (UniProt O15297); assay: Rhodamine-PBP qHTS Assay for Modulators of WT P53-Induced Phosphatase 1 (WIP1) (AID 1347425)
Outline: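 WIP1 (5 nM final) was preincubated with compound for 1 hour at room temperature. It then dephosphorylated 10 uM VEPPL-pS-QETFS peptide in Tris-HCl pH 7.5 with 30 mM MgCl2. Released Pi was detected by 10 uM Rh-PBP fluorescence (ex 525/em 598 nm) read at 1-min intervals for 11 min, as delta f1 - f0.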

[2] = Primary qHTS for inhibitors of La Crosse Virus (LACV) - induced cell death in SH-SY5Y cells (AID 1508616);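 also: top concentration of the series differs between compounds; higher means more rescue of cells from virus-induced death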
Outline: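 SH-SY5Y, 6000 cells/well; cpd via pin tool in DMSO; LACV 0.01 MOI; 6 d 37C 5% CO2; ATPLite, 5 min RT; luminescence normalized to ±virus DMSO controls.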

[3] = A High-Content qHTS Against Drug Library for the Identification of Small Molecules that Inhibit DYT1 Early Onset Primary Dystonia-Associated Cell Pathology (AID 1645839; calls by dose curve; also: series mostly up to about 46 µM)
Outline: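 High-content imaging quantified EGFP-TorsinA mislocalization in HEK293-derived cells inducibly expressing DYT1 mutant torsinA, after 48 h exposure to compound given together with tetracycline induction. Cell count served as a toxicity channel alongside %pathology.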

[4] = molecular target: Cytochrome P450 2D6 (Homo sapiens) (UniProt P10635); assay: Cytochrome P450 family 2 subfamily D member 6 (CYP2D6) small molecule antagonists: luciferase biochemical (cell-free) qHTS assay (AID 1645840; active = well fitted curve in the direction sought with a large enough effect in the repeat runs; an effect the other way counts as inactive or inconclusive; also: nearly all actives have a fitted effect of over 55% in size; also: potency is read from the fitted curve at half-maximal effect)
Outline: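 P450-Glo CYP2D6 system: proluciferin substrate converted by enzyme to luciferin, read by luminescence proportional to activity. Enzyme-substrate mix with compound 10 min at room temperature, then NADPH regeneration 1 h before detection reagent.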

[5] = molecular target: Cytochrome P450 2C9 (Homo sapiens) (UniProt P11712); assay: Cytochrome P450 family 2 subfamily C member 9 (CYP2C9) small molecule antagonists: luciferase biochemical (cell-free) qHTS assay (AID 1645842; active = well fitted curve in the direction sought with a large enough effect in the repeat runs; an effect the other way counts as inactive or inconclusive; also: nearly all actives have a fitted effect of over 55% in size; also: potency is read from the fitted curve at half-maximal effect)
Outline: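 P450-Glo CYP2C9 system: proluciferin substrate with enzyme in mix containing 0.4% BSA, 10 min at room temperature, then NADPH regeneration solution added and incubated 1 h at 37C. Detection reagent stopped reaction; luminescence read after 20 min as RLU.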

[6] = Primary qHTS for inhibitors of nuclear receptor binding SET domain protein 2 (NSD2) in an isogenic RCH-ACV NSD2 p.E1099K mutant (9B) (AID 1645876); also: nearly all actives have a fitted effect of over 70% in size; also: potency is read from the fitted curve at half-maximal effect
[7] = Primary qHTS for inhibitors of nuclear receptor binding SET domain protein 2 (NSD2) in an RCH-ACV wild type WT cells (2C) (AID 1645877); also: nearly all actives have a fitted effect of over 70% in size; also: potency is read from the fitted curve at half-maximal effect
[8] = Primary qHTS for small molecule stabilizers of the endoplasmic reticulum resident proteome: Secreted ER Calcium Modulated Protein (SERCaMP) assay (AID 1508630)
Outline: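 The SH-SY5Y reporter protocol was run at 3 concentrations up to 38.3 uM (primary) or 11 concentrations (follow-up): 16 h compound, 100 nM thapsigargin for 4 h, then extracellular luciferase luminescence.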

[9] = molecular target: Calcium and integrin-binding protein 1 (Homo sapiens) (UniProt Q99828); assay: Primary qHTS for Identification of Calcium Integrin Binding Protein 1 (CIB1) Competitor (AID 1508620);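 also: GST tagged CIB1 binding a fluorescein labelled alphaIIb integrin peptide tracer; top concentration of the series differs between compounds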
Outline: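 CIB1-GST (1 uM final) and compound incubated 15 min at room temperature before adding FITC-alphaIIb peptide tracer (100 nM final). Competition for binding read by fluorescence polarization (ex 480, em 540) after another 15 min at room temperature.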

Cytochrome P450 2D6 (Homo sapiens), sequence (P10635 whole entry, looked up): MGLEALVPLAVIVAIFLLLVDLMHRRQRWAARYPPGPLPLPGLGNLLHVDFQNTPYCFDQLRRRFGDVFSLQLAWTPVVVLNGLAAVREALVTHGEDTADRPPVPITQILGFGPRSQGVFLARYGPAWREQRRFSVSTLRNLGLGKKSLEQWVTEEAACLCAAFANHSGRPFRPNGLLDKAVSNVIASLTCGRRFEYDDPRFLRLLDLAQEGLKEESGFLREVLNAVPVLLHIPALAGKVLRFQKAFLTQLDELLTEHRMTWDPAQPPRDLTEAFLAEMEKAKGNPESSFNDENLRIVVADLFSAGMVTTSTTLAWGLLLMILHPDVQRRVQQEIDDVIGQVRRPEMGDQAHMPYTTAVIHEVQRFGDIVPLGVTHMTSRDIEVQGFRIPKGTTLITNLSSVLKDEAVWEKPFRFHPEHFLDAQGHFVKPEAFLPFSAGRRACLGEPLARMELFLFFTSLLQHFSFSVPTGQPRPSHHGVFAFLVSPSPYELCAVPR
Protein phosphatase 1D (Homo sapiens), sequence (O15297 whole entry, looked up): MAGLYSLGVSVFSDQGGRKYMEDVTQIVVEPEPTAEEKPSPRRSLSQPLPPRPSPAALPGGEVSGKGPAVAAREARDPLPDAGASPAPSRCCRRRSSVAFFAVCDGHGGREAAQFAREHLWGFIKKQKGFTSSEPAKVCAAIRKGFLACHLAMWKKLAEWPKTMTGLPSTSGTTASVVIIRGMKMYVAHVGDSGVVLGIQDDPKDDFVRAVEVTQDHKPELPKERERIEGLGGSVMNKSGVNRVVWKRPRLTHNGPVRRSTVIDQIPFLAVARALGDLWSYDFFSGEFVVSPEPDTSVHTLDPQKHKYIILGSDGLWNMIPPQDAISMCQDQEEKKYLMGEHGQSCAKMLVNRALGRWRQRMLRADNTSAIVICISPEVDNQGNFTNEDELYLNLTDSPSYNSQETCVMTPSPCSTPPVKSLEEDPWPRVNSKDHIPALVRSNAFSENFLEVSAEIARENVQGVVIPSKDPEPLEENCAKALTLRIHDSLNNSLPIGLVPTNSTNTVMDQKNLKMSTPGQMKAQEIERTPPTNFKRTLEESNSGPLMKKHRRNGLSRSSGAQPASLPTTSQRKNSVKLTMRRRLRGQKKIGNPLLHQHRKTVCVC
Cytochrome P450 2C9 (Homo sapiens), sequence (P11712 whole entry, looked up): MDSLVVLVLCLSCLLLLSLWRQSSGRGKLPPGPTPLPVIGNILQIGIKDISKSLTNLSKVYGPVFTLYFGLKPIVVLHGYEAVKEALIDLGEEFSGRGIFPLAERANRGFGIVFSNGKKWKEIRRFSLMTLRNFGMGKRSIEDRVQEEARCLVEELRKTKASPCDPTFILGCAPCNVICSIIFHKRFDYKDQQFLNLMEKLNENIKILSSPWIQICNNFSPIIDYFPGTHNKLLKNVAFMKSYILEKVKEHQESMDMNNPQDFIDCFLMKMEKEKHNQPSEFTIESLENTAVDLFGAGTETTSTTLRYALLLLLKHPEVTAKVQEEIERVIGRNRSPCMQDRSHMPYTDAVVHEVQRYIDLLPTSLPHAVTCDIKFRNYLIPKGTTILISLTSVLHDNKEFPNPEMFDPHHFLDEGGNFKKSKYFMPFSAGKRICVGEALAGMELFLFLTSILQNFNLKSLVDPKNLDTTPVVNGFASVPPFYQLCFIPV
Calcium and integrin-binding protein 1 (Homo sapiens), sequence (Q99828 whole entry, looked up): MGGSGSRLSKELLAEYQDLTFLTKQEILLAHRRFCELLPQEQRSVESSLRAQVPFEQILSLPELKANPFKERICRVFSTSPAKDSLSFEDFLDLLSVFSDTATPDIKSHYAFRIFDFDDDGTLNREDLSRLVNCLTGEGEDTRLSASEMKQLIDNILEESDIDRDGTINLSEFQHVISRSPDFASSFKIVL

| SMILES | outcome [1] | Potency [2] | Potency [3] | Potency [4] | Potency [5] | Potency [6] | Potency [7] | Potency [8] | outcome [9] |
| --- | --- | --- | --- | --- | --- | --- | --- | --- | --- |
| Cc1nnc(C(=O)NC(C)(C)c2nc(C(=O)NCc3ccc(F)cc3)c(O)c(=O)n2C)o1 | inactive | inactive | inactive | inactive | inactive | inactive | inactive |  |  |
| COc1cc([C@@H]2c3cc4c(cc3[C@H](O)[C@H]3COC(=O)[C@H]23)OCO4)cc(OC)c1OC | inactive | inactive | inactive | inactive | 1.55 µM (active) | 7.5 nM (active) and 37.2 nM (active) | 6 nM (active) and 29.5 nM (active) |  |  |
| Cc1cc(NS(=O)(=O)c2ccc(N)cc2)no1 | inactive | inactive | inactive |  |  |  |  |  |  |
| C[C@@H](NCCCc1cccc(C(F)(F)F)c1)c1cccc2ccccc12 | inactive | inactive |  | 30.9 nM (active) and 19 nM (active) | 26.8 µM (active) | 13.3 µM (active) and 18.6 µM (active) | 15 µM (active) and 14.8 µM (active) | inactive |  |
| NC(N)=NC(N)=NCCc1ccccc1 | inactive | inactive | inactive | 6.17 µM (active) |  |  |  |  |  |
| CC(C)Cn1cnc2c(N)nc3ccccc3c21 | inactive | inactive | inactive |  | inactive | inactive | inactive | inactive |  |
| Cn1nnc2c(C(N)=O)ncn2c1=O | inactive | inactive | inactive | inactive | inactive | inactive | inactive | inactive |  |
| Cc1nnc(NS(=O)(=O)c2ccc(N)cc2)s1 | inactive | inactive | inactive | inactive | 17.4 µM (active) | inactive | inactive | inactive |  |
| CCCOc1ccc(C(=O)OCCN(CC)CC)cc1N | inactive | inactive | inactive | 6.17 µM (active) and 6.74 µM (active) | inactive | inactive | inactive |  |  |
| CC1=CC(=O)c2ccccc2C1=O | inactive | inactive |  | 15.5 µM (active) |  | 31.6 µM (active) and inactive |  |  | inactive |
| Nc1ccc(S(=O)(=O)Nc2ccccn2)cc1 | inactive | inactive | inactive | inactive | inactive | inactive | inactive | inactive |  |
| Nc1nc(N)nc(-c2cc(Cl)ccc2Cl)n1 | inactive | inactive | inactive | inactive | inactive | inactive | inactive | inactive |  |
| CCn1cc(C(=O)O)c(=O)c2cc(F)c(N3CCN(C)CC3)cc21 | inactive | inactive | inactive |  |  | inactive | inactive | inactive |  |
| COc1cccc(N(C)C(=S)Oc2ccc3c(c2)CCCC3)n1 | inactive | inactive | inactive | inactive | inactive | inactive | inactive |  |  |
